Assay results published in PubChem BioAssay (NCI).
The panel holds about 79,000 compounds, 15% with a hit somewhere; the sample as a whole holds those more often. Rule as the data show it: active = growth inhibition above about 70%; inactive = the rest.

Legend:
[1] = NCI Yeast Anticancer Drug Screen. Data for the rad50 strain (AID 155);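 also: 0% = growth of vehicle-only cultures of the same strain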; conditions: S. cerevisiae rad50 strain growth inhibition; at 50.0 µM; hits give high values
Outline: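 Readout: growth inhibition relative to vehicle-treated cultures. Compound exposure was carried out in a genetically defined yeast strain deficient in DNA damage repair.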

[2] = NCI Yeast Anticancer Drug Screen. Data for the mec2-1 strain (AID 157); conditions: S. cerevisiae mec2-1 strain, at 50.0 µM, hits give high values
Outline: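 Growth inhibition is read against vehicle-treated controls after compound exposure of the mec2-1 yeast strain, which is defective in DNA damage repair or cell cycle control.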

[3] = NCI Yeast Anticancer Drug Screen. Data for the sgs1 mgt1 strain (AID 161);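 also: 0% = growth of cultures given vehicle only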; conditions: S. cerevisiae sgs1 mgt1 strain, at 50.0 µM, hits give high values
Outline: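 Percent growth inhibition was derived by comparing compound-exposed mutant yeast with vehicle-exposed cultures. The strain carries alterations in DNA damage repair.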

[4] = NCI Yeast Anticancer Drug Screen. Data for the cln2 rad14 strain (AID 165);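 also: 0% = growth equal to vehicle treated cultures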; conditions: S. cerevisiae cln2 rad14 strain, at 50.0 µM, hits give high values
Outline: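 Growth inhibition, relative to vehicle-treated controls, is the read-out. The test organism is a yeast strain with defined genetic alterations, cln2 rad14.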

[5] = NCI Yeast Anticancer Drug Screen. Data for the bub3 strain (AID 167); conditions: S. cerevisiae bub3 mutant strain, at 50.0 µM, hits give high values
Outline: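 Readout: yeast growth inhibition, expressed relative to vehicle-only wells. The test organism is a mutant strain from a panel with lesions in DNA repair or checkpoint genes.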

[6] = NCI Yeast Anticancer Drug Screen. Data for the mlh1 rad18 strain (AID 175); conditions: S. cerevisiae mlh1 rad18 strain growth inhibition; at 50.0 µM; hits give high values
Outline: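 Cells of a genetically altered yeast strain, deficient in DNA damage repair, were treated with compound. Their growth was then compared with that of vehicle-treated cultures to give inhibition.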

Measured: growth inhibition

O=c1cccc(CCc2ccccc2)[nH]1
inactive: [1] -8.85% | [2] -9.35% | [3] -9.6% | [4] 0.6% | [5] -0.55% | [6] -16.4%

C=C1C(=O)OC2/C=C(\C)C(=O)CC3OC(C)(C)OC3(C)CC(OC(=O)/C(C)=C/C)C12 (stereo not given)
inactive: [1] 15.4% | [2] -14% | [3] 16.6% | [4] 9.6% | [5] -16.2% | [6] -30.6%

O=C1NC(=O)C(=Cc2cc3c(cc2Br)OCO3)C(=O)N1
inactive: [1] 32% | [2] 30.9% | [3] 40.7% | [4] 7% | [5] 41.9% | [6] 25.9%

Cc1ccccc1S(=O)(=O)Nn1cnc2ccc(S(=O)(=O)Nc3ccc(Cl)cc3)cc2c1=O
inactive: [1] 40.1% | [2] 0.25% | [3] 40.6% | [4] 6.95% | [5] 23.9% | [6] 30.1%

CCN(CC)CCN1CC(=O)N2Cc3ccccc3CN2C(=O)C1
inactive: [1] -0.7% | [2] -4.45% | [3] 0.6% | [4] 10.4% | [5] 4.45% | [6] 5.9%

Cc1ccc(NC(=O)OCC(F)(F)F)cc1NC(=O)OCC(F)(F)F
inactive: [1] 1.9% | [2] 29.3% | [3] 26.1% | [4] -0.9% | [5] 16.8% | [6] 1.95%

Nc1cccc2c1C(=O)c1cccc(Nc3ccc4c(c3)C(=O)c3ccccc3C4=O)c1C2=O
inactive: [1] -2.95% | [2] -2.7% | [3] 5.55% | [4] 47.9% | [5] -14.2% | [6] 32.9%

O=c1[nH]c(=O)n(C2CC(O)C(CO)O2)cc1Cl (stereo not given)
inactive: [1] 0.75% | [2] -11.1% | [3] 2.9% | [4] 11.8% | [5] 1.45% | [6] 2.25%

CCC(C)CCC(=O)OCC(=O)c1ccc(-c2ccccc2)cc1 (stereo not given)
inactive: [1] 13.7% | [2] -18.9% | [3] 14.8% | [4] -13.5% | [5] 7% | [6] 5.75%

COc1ccc(C(=O)Oc2ccccc2C)cc1
inactive: [1] 5.9% | [2] -26.4% | [3] -6.1% | [4] -11% | [5] -6.8% | [6] -1.95%

O=[N+]([O-])c1ccc(N/N=C/c2ccccc2Cl)cc1
inactive: [1] 8% | [2] 12.4% | [3] 26.4% | [4] -1.3% | [5] 36.4% | [6] 31.4%

Cc1ccc(S(=O)CC(Cl)c2ccccc2)cc1 (stereo not given)
inactive: [1] -26.6% | [2] 4.2% | [3] 13.2% | [4] 56% | [5] 14.3% | [6] 21.1%

CCCCc1ccc2[n+](c1)C(C(=O)OCC)=PC2 (stereo not given)
inactive: [1] -18.1% | [2] -36.8% | [3] -21.4% | [4] -18.9% | [5] -19.9% | [6] -11.9%

CC(=O)/C=C(/C=N/O)c1ccccc1
inactive: [1] 10.7% | [2] -27.1% | [3] 14.2% | [4] 7.75% | [5] 10.1% | [6] -55.8%

NC(=S)N=Nc1c(O)[nH]c2c(Cl)cc(Cl)cc12
inactive: [1] 6.7% | [2] -14.2% | [3] 28.6% | [4] 7.15% | [5] 13.8% | [6] -8.95%

Cc1cc(C)c(C(=O)/C=C(\N)C(=O)c2c(C)cc(C)cc2C)c(C)c1
inactive: [1] -7.05% | [2] 0% | [3] 2.75% | [4] 14.7% | [5] 27.1% | [6] 4.75%

Cc1ccc2c(c1)C(O)(CC(=O)c1ccccc1)C(=O)N2 (stereo not given)
inactive: [1] 35.4% | [2] 0.55% | [3] 7% | [4] -47.9% | [5] -6.6% | [6] 1.35%

C[C@H]1S[C@H](c2c(F)cccc2F)n2c1nc1ccccc12
inactive: [1] 9.5% | [2] -10.6% | [3] 43.8% | [4] -0.25% | [5] 26.6% | [6] 35%

Cc1cc2nc(-c3cc4cc(Cl)cc(Cl)c4oc3=O)[nH]c2cc1C
inactive: [1] 10.6% | [2] 17.8% | [3] 2.7% | [4] -5.4% | [5] 17.2% | [6] -0.4%

COc1cc(CC(=O)O)ccc1O
inactive: [1] 11.8% | [2] -21.3% | [3] -26.7% | [4] -18.4% | [5] 1.45% | [6] -0.55%
